WT yeast gro inh: growth inhibition of WT yeast, mitochondrial fusion screen; mitochondrial fusion phenotypic screen, WT strain; inhibition, % at 10 µM; 190,000 compounds, 2.1% hits; AID 1362; in the data active means inhibition above about 58%; tested in S. cerevisiae
Lmaj promast: reduces viability of Leishmania major promastigotes; resazurin fluorescence viability; inhibition, % at 10 µM; 200,000 compounds, 9% hits; AID 1063; in the data active means inhibition above about 50%;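 further: promastigotes grown with compound for 44 hours at 28 °C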
CHOP inh: CHOP inhibition in unfolded protein response; CHO-K1 CHOP-promoter luciferase, tunicamycin-induced, 15-18 h; inhibition, % at 10 µM; 220,000 compounds, 3.8% hits;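 active means compounds that reduced the stress-induced luciferase reporter signal by more than about 70% of percent inhibition, limit read from the data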;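 further: 0% = tunicamycin plus vehicle and 100% = wells without tunicamycin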
Arbovirus inh: blocks arbovirus infection; arbovirus infection cell-based antiviral screen; inhibition, % at 10 µM; 200,000 compounds, 0.37% hits; AID 1251; in the data active means inhibition above about 30%
* = called active by the depositor; . = no result shown. Shown are actives, neighbours in structure and some others; about 12% of the full set was active somewhere.

SMILES	WT yeast gro inh	Lmaj promast	CHOP inh	Arbovirus inh
O=C(CCN1C(=O)C2C3C=CC(C3)C2C1=O)Nc1ccc(F)cc1 (centres undefined)	-3	-1	86*	3
CCCCC(=O)C1CCN(Cc2ccccc2)CC1	4	67*	40	-2
O=C(COc1ccc(Br)cc1Cl)NC1CCCCC1	4	-8	71*	-4
CCC(c1nnnn1C(C)(C)C)N(Cc1ccco1)Cc1cc2cccc(C)c2[nH]c1=O (centres undefined)	6	62*	40	6
O=C1C2C(C(=O)N1c1ccccc1)N1CCCN1C2c1ccccc1 (centres undefined)	-3	-3	17	1
N#Cc1ccccc1NC(=O)c1ccccc1OCC(=O)NCc1ccco1	2	-3	59	31*
O=C(COc1ccc(Cl)cc1Cl)Nc1ccc(S(=O)(=O)NC2=NCCCCC2)cc1	22	-7	23	8
CCN(C(=O)CSc1nnc(-c2cccs2)n1CC)C1CCS(=O)(=O)C1 (centres undefined)	.	.	-14	.
CCC(=O)N1CCN(c2ccc(NC(=O)c3ccc([N+](=O)[O-])o3)cc2Cl)CC1	66*	101*	25	-21
O=C(c1cccs1)n1nc(-c2ccccc2)nc1NCc1ccc(F)cc1	-6	0	26	6
CC(Sc1nnc(-c2cccs2)n1-c1ccccc1)C(=O)NCc1ccc2c(c1)OCO2 (centres undefined)	6	91*	46	-8
Cc1ccc(CNC(=O)c2cnccn2)cc1	-19	-8	28	-2
COc1cc(/C=N/O)ccc1OCc1ccc(C(=O)O)cc1	-1	-8	90*	-6
CCCCc1cc(=O)oc2cc(C)cc(O)c12	-8	82*	47	5
N#Cc1ccc(-c2ccc(F)cc2)nc1Oc1ccc(Cl)c(Cl)c1	26	-12	31	-8
COc1cccc(C2C(C(C)=O)=C(O)C(=O)N2CCNCCO)c1 (centres undefined)	-22	-4	-12	1
O=C(CN1CCN(Cc2ccc3c(c2)OCO3)CC1)Nc1ccc(N2CCOCC2)cc1	-14	2	9	-4
CCOc1ccc(S(=O)(=O)Nc2ccccc2C(=O)Nc2ccccc2N2CCOCC2)cc1	33	19	62	-4
CCn1c(-c2cc(-c3ccc(C)c(C)c3)nc3ccccc23)n[nH]c1=S	58*	33	76*	-11
Cc1cc(C)n(-c2ccc(C(=O)OCC(=O)Nc3cc(Cl)ccc3[N+](=O)[O-])cc2)n1	7	59*	20	2
CCN(CC)C(=O)c1sc(NC(=O)Cc2cccs2)c(C#N)c1C	13	-10	25	-1
COc1ccc(OCCC(=O)Nc2nccs2)cc1	4	-3	3	-2
O=C1CN(CC(=O)N2CCCCC2)c2ccccc2O1	-8	98*	-16	4
O=C(NN1C(=O)/C(=C\c2cccnc2)SC1=S)c1ccco1	-2	35	10	13
COc1ccc(S(=O)(=O)N/N=C(/C)c2cccc(NC(=O)c3ccccc3Cl)c2)cc1	1	97*	21	37*
SMILES	WT yeast gro inh	Lmaj promast	CHOP inh	Arbovirus inh
COCCNC(=O)c1cnn2c(C(F)(F)F)cc(-c3ccc(C)cc3)nc12	-51	-1	20	-23
O=C(Cn1c(COc2ccccc2)nc2ccccc21)Nc1cc(Cl)ccc1Cl	4	-2	82*	-18
COc1ccc(Cl)cc1N(CC(=O)NC(C(C)C)C(C)C)S(C)(=O)=O	-14	14	12	10
CC(C)=C(NC(=O)c1ccccc1)C(=O)Nc1ccc(C(=O)O)cc1	.	.	-1	.
COc1cccc(C2CC(c3ccc(Cl)cc3)Nc3nc(N)nn32)c1 (centres undefined)	7	-9	4	5
Cc1ccc(Cl)cc1NC(=S)N(CCCN1CCOCC1)Cc1ccccn1	0	-2	6	5
CCN1CCCC1CNCc1ccc(OCc2ccc(Cl)nc2)c(OC)c1 (centres undefined)	.	.	-28	.
COc1cc([N+](=O)[O-])ccc1NC(=O)CC1SC(=Nc2ccc(F)cc2)N(CCC2=CCCCC2)C1=O (centres undefined)	1	34	62	48*
CSc1nc(C)cc(SCC(=O)Nc2ccccc2)n1	-22	2	6	-8
CCCCn1c(SCC(=O)N2c3ccccc3Sc3ccccc32)nc2c1c(=O)n(C)c(=O)n2C	11	78*	27	-3
COc1cc(OC)cc(C(=O)N[C@H](C(=O)NC23CC4CC(CC(C4)C2)C3)C(C)C)c1	15	64*	39	-12
CCCCCCCn1c(=O)c(C(=O)OC)c(N)c2ccccc21	.	.	73*	.
CC(C)(C)C(=O)NCCc1nc2ccccc2n1CC(=O)c1ccc(Cl)cc1	-1	26	12	-7
O=C(N[C@@H](Cc1c[nH]c2ccccc12)C(=O)O)c1ccc(Cl)cc1	-16	-5	58	3

High-throughput results deposited in PubChem BioAssay by several laboratories.
